The record followed here is PubChem BioAssay (Tox21).

The nature of assay [1]: qHTS assay for small molecules that induce genotoxicity in human embryonic kidney cells expressing luciferase-tagged ATAD5 (AID 651632). Note: nearly all actives have a fitted effect of over 15% in size. A digest of the protocol:
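HEK293T cells carrying luciferase-tagged ATAD5 were given compound or DMSO vehicle and incubated 16 hr at 37C, 5% CO2. Luciferase activity was read after 30 min at room temperature with Amplite; a rise signals genotoxic stress.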
In general terms: Quantitative high-throughput screening tests each substance at several concentrations.

Assay [2] is described as follows: qHTS assay for small molecule agonists of the p53 signaling pathway - cell viability (AID 651633; calls by dose curve; note: nearly all actives have a fitted effect of over 30% in size; note: potency is the fitted concentration of half-maximal effect). The method, boiled down: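 Viability counter-read: CellTiter-Glo luminescence (30 min, room temperature) in the same p53RE-bla plates. These plates had been exposed to compounds for 16 h at 37 C.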
Assay [3] is described as follows: qHTS assay for small molecule disruptors of the mitochondrial membrane potential - cell viability (AID 720634; calls by dose curve;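 note: human HepG2 liver cancer cells; series mostly up to about 83 µM; nearly all actives have a fitted effect of over 20% in size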). A digest of the protocol:
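HepG2 cells, 2,000 per well, attached overnight, then treated 1 hr at 37 C, 5% CO2. Viability read as ATP by CellTiter-Glo luminescence after 30 min at room temperature. Read in the same wells as the m-MPI membrane-potential dye assay.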

Assay [4] in a line: qHTS assay for small molecule disruptors of the mitochondrial membrane potential (AID 720635). Note: potency is the fitted concentration of half-maximal effect. The method, boiled down: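 Mitochondrial membrane potential tracked with Mito-MPS dye, red aggregates (ex 540/em 590 nm) against green monomers (ex 490/em 535 nm). Compound treatment 1 hr at 37C, dye 30 min in HepG2.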
The nature of assay [5]: qHTS assay to test for compound auto fluorescence at 590 nm (red) in HepG2 cells (AID 720674). The method, boiled down: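 1 hr compound incubation on HepG2 cells, 37 C, 5% CO2; plate read ex 540 nm / em 590 nm; intensities reported as Rose Bengal sodium equivalents.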
A short description of assay [6]: qHTS assay to test for compound auto fluorescence at 535 nm (green) in HepG2 cells (AID 720675). Note: potency is the fitted concentration of half-maximal effect.
A short description of assay [7]: qHTS assay to test for compound auto fluorescence at 460 nm (blue) in HEK293 cells (AID 720678). A digest of the protocol:
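HEK293 cells (2,000/well, medium with 10% dialyzed FBS) attached 4-5 hr, then exposed to compound overnight at 37C, 5% CO2. Blue fluorescence read at 405/460 nm, with triamterene as reference fluorophore.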

Assay [8] can be described thus: qHTS assay to test for compound auto fluorescence at 590 nm (red) in HEK293 cells (AID 720679). The method, boiled down:
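HEK293 cells (2,000/well, 10% dialyzed FBS) attached 4-5 hr, then dosed with compound or DMSO and incubated overnight at 37C, 5% CO2. Red fluorescence read at 540/590 nm, Rose Bengal sodium as reference fluorophore.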

Assay [9] in a line: qHTS assay to test for compound auto fluorescence at 535 nm (green) in HEK293 cells (AID 720680). Note: potency is the fitted concentration of half-maximal effect.
Assay [10] in a line: qHTS assay to test for compound auto fluorescence at 460 nm (blue) in HEK293 cell free culture (AID 720681). A digest of the protocol:
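Blue fluorescence (Ex 405/Em 460 nm, triamterene-equivalent) was read immediately after pin transfer of compound or DMSO into medium (DMEM, 10% FBS) without cells.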

Assay [11] is described as follows: qHTS assay to test for compound auto fluorescence at 535 nm (green) in HEK293 cell free culture (AID 720682). A digest of the protocol: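 Fluorescein serves as the green reference fluorophore; each compound's intrinsic emission at 535 nm (excitation 485 nm) is reported as an equivalent amount of that dye, measured in serum-containing DMEM without cells.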
A short description of assay [12]: qHTS assay to test for compound auto fluorescence at 590 nm (red) in HEK293 cell free culture (AID 720683). A digest of the protocol: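 Red-channel autofluorescence of compounds in culture medium (DMEM, 10% FBS), no cells, measured at 540/590 nm. Rose Bengal sodium is the reference fluorophore for equivalence.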
Assay [13] can be described thus: qHTS assay to test for compound auto fluorescence at 590 nm (red) in HepG2 cell free culture (AID 720684). The method, boiled down: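 Plate contents were MEM with 10% FBS plus test compound or DMSO, no cells. Fluorescence was recorded with 540 nm excitation and 590 nm emission.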
Assay [14] in a line: qHTS assay to test for compound auto fluorescence at 460 nm (blue) in HepG2 cell free culture (AID 720685). The method, boiled down: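 Compound (23 nL) or DMSO pinned into cell-free MEM with 10% FBS; blue fluorescence read at 405/460 nm excitation/emission, expressed as auto-fluorescence equivalency to triamterene.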
The nature of assay [15]: qHTS assay to test for compound auto fluorescence at 535 nm (green) in HepG2 cell free culture (AID 720686). Note: potency is the fitted concentration of half-maximal effect.
Assay [16] can be described thus: qHTS assay to test for compound auto fluorescence at 460 nm (blue) in HepG2 cells (AID 720687). The method, boiled down: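 Blue-channel autofluorescence (Ex/Em 405/460 nm, triamterene-equivalent) was measured after 1 hr compound exposure at 37 C, 5% CO2. Cells were HepG2, plated overnight at 37 C in MEM plus 10% FBS.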
Assay [17] has as its target Glucocorticoid receptor (Homo sapiens) (UniProt P04150). The assay is described as follows: qHTS assay to identify small molecule agonists of the glucocorticoid receptor (GR) signaling pathway (AID 720691; active = well fitted activation curve with a large enough effect in the signal ratio in the repeat runs, not every such curve was filed as active; the % refers to the signal ratio; note: potency is the fitted concentration of half-maximal effect). A digest of the protocol: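 GR-bla HeLa cells carrying a GRE-driven beta-lactamase reporter, exposed to compounds for 18 h at 37 C. Reporter activation read as fluorescence after 2 h with LiveBLAzer B/G FRET substrate at room temperature.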

The target is the same in assay [18]. The assay is described as follows: qHTS assay to identify small molecule antagonists of the glucocorticoid receptor (GR) signaling pathway (AID 720692; active = well fitted inhibition curve with a large enough effect in the signal ratio in the repeat runs, not every such curve was filed as active; the % refers to the signal ratio; note: potency is the fitted concentration of half-maximal effect). A digest of the protocol: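 GR-bla HeLa cells carrying a GRE-driven beta-lactamase reporter received compound after 4 h plating, then dexamethasone (5 nM final). After 18 h at 37C, the FRET substrate was loaded for 2 h at room temperature and fluorescence read.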

The nature of assay [19]: qHTS assay for small molecules that induce genotoxicity in human embryonic kidney cells expressing luciferase-tagged ATAD5 - cell viability (AID 651634; calls by dose curve; note: nearly all actives have a fitted effect of over 25% in size; note: potency is the fitted concentration of half-maximal effect). A digest of the protocol: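 HEK293T cells carrying luciferase-tagged ATAD5, 2,000 cells/well, exposed to compound for 15.5 hr at 37C. Viability read as live-cell protease activity by CellTiter-Fluor fluorescence after 30 min at 37C.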

SMILES strings stand for the structures. “And” between values parts separate entries of the source, which are not always exact repeats. Equal entries are not always repeated. Results filed as inconclusive are left out. Some compounds were tested as several samples or in several runs, with calls that do not always agree. The source made the active and inactive calls. Unless noted, calls come from the whole dose curve; as a rule, active = well fitted curve in the direction sought with a large enough effect in the repeat runs; inconclusive = weak or mixed curves; inactive = no such curve, though single readings can be large; an effect the other way counts as inactive or inconclusive.
% is set by controls: 0 for no effect and ±100 for the full control effect; tags give direction and shape of the fitted curve or compound fluorescence and quenching.

Chain of Glucocorticoid receptor (Homo sapiens) (P04150 whole entry, looked up): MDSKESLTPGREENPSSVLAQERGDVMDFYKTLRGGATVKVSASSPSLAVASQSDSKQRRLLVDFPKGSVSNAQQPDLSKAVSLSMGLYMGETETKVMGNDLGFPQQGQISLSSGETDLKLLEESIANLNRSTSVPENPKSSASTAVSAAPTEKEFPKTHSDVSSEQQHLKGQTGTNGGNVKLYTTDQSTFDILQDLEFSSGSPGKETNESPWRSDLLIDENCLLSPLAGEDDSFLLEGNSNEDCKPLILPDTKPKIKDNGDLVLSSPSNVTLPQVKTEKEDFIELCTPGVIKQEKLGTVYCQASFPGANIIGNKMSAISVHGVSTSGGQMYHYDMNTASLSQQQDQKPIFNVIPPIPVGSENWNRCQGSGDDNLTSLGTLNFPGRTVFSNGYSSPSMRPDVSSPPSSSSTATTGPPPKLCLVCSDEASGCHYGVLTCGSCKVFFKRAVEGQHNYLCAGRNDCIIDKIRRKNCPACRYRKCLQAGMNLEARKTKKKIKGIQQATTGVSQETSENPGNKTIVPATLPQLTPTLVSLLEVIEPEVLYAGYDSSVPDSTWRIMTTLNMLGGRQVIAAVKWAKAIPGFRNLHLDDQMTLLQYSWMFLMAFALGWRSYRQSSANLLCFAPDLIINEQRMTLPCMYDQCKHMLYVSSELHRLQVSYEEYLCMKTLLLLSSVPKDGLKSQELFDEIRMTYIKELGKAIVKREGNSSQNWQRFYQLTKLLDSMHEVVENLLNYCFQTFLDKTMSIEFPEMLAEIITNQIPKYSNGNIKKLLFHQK

In the case of `CCCCC/C=C/C=C/C=O`, the Potency result in assay [1], in assay [3], in [5], in assay [6], in assay [8] and in assay [9] was “inactive” in each case. The Potency entry in assay [11], in [12], in assay [13], in [15] and in [17] was “inactive” each time. The Potency is 54 µM (active) in [2]; 60.6 µM (active) and 54.5 µM (active) in [4]; 49 µM (active) in [18]. Further, the call in [7], in [10], in assay [14] and in assay [16] was inactive.
With `CCCCC(CC)COCC1CO1` (configuration not stated), the Potency result in assay [1], in assay [2], in assay [19], in assay [3], in [4] and in assay [5] was “inactive” in each case. Moreover, the Potency result in assay [6], in assay [8], in assay [9], in assay [11], in [12] and in assay [13] was “inactive” throughout. Also, the Potency result in [15], in [17] and in assay [18] was “inactive” each time. Also, the molecule was classed as inactive in assay [10], in assay [14] and in assay [16].
Regarding `Oc1ccc(O)cc1`, the Potency entry in assay [1], in assay [3], in assay [4], in [5], in assay [6] and in assay [8] was “inactive” in each case. The Potency result in [9], in [12], in [13], in assay [15] and in [17] was “inactive” throughout. Further, in [2], the Potency was 21.1 µM (active) and 13.6 µM (active) and 17.2 µM (active). In addition, the molecule was called inactive in assay [7], in assay [10] and in assay [14].
For the molecule `CN(C)C(=N)N=C(N)N`, the Potency result in [2], in assay [3], in [4], in assay [5], in assay [6] and in assay [8] was “inactive” in each case. In addition, the Potency result in assay [9], in assay [11], in assay [12], in assay [13], in assay [15] and in assay [18] was “inactive” each time. The molecule was classed as inactive in assay [7], in [10], in assay [14] and in assay [16]. Also, in [17], the Potency was 2.56 µM (active) and inactive.
Take `NC=O`: the Potency result in assay [1], in assay [2], in assay [19], in [3], in [4] and in assay [5] was “inactive” in each case. The Potency result in assay [6], in assay [8], in assay [9], in assay [12], in [13] and in assay [15] was “inactive” in each case. Besides, the result in assay [7], in assay [10], in [14] and in [16] was inactive.
With `c1ccc2cc(Nc3ccc(Nc4ccc5ccccc5c4)cc3)ccc2c1`, the Potency entry in assay [1], in [2], in assay [19], in assay [3], in [4] and in assay [5] was “inactive” each time. In addition, the Potency result in assay [6], in [8], in [9], in [11], in assay [12] and in [13] was “inactive” in each case. Also, the Potency result in assay [15], in [17] and in assay [18] was “inactive” each time. In addition, the result in assay [7], in assay [10], in [14] and in assay [16] was inactive.
`O=C(c1ccccc1)c1ccccc1O`: the Potency result in assay [1], in assay [19], in assay [3], in [5], in [6] and in assay [8] was “inactive” throughout. The Potency result in [9], in assay [11], in assay [12], in assay [13], in [15] and in [17] was “inactive” throughout. The Potency result in assay [18] is “inactive”. For the same molecule, in [4], the Potency entry is “inactive and 61.1 µM (active)”. For the same molecule, the molecule was classed as inactive in assay [7], in [10], in assay [14] and in assay [16].
With `c1ccc2sc(SSN3CCOCC3)nc2c1`, the Potency entry in [1], in assay [2], in assay [19], in assay [3], in assay [5] and in assay [6] was “inactive” in each case. Moreover, the Potency entry in [8], in assay [9], in assay [11], in assay [12], in assay [13] and in assay [15] was “inactive” throughout. Also, the Potency in assay [4] is 34.3 µM (active) and 27.3 µM (active). Moreover, the molecule was classed as inactive in [7], in [10] and in assay [14].
Take `O=c1oc(=O)c2cc3c(=O)oc(=O)c3cc12`: the Potency result in [1], in assay [19], in assay [3], in [4], in assay [5] and in assay [6] was “inactive” each time. Besides, the Potency result in assay [8], in [9], in assay [12], in [13] and in assay [15] was “inactive” each time. Besides, the molecule was classed as inactive in assay [7], in assay [10], in assay [14] and in assay [16].
In the case of `Cc1cc2nc3c(=O)[nH]c(=O)nc-3n(C[C@H](O)[C@H](O)[C@H](O)CO)c2cc1C`, the Potency entry in assay [1], in [2], in [3], in assay [5], in assay [8] and in assay [12] was “inactive” in each case. Moreover, the Potency result in [13] and in assay [17] was “inactive” throughout. Also, the Potency in assay [6] was 35.5 µM (active) [middle of 4 runs]; in assay [9], 35.5 µM [fluorescent] (active) [middle of 4 runs]; in assay [15], 17.8 µM [fluorescent] (active) and 39.8 µM [fluorescent] (active) and 35.5 µM [fluorescent] (active). Besides, the result in assay [7], in assay [10], in assay [14] and in assay [16] was inactive.
`Cc1ccc(C(=O)c2cc(O)c(O)c([N+](=O)[O-])c2)cc1`: the Potency result in [1], in assay [3], in assay [5], in [6], in assay [8] and in assay [9] was “inactive” each time. The Potency result in assay [12], in assay [13], in assay [15] and in assay [17] was “inactive” in each case. Further, the Potency in [2] is 23.7 µM (active) and 54.5 µM (active); in assay [19], 30.6 µM (active); in assay [4], 26.6 µM (active) and 4.86 µM (active); in assay [18], 34.7 µM (active). The outcome in [7], in assay [10], in assay [14] and in assay [16] was inactive.
As to `Clc1nc(Cl)c(Cl)c(Cl)c1Cl`, the Potency entry in [1], in assay [2], in assay [3], in assay [5], in assay [6] and in [8] was “inactive” in each case. Also, the Potency result in assay [9], in [11], in assay [12], in assay [13], in assay [15] and in assay [17] was “inactive” each time. Also, the outcome in assay [7], in assay [10], in [14] and in assay [16] was inactive. The Potency in assay [18] was 15.6 µM (active) and 24.5 µM (active).
